Assay outcomes as filed in PubChem BioAssay.
Sampled rows, rich in hits. Any-hit rate of the full collection: about 2.4%.
Tb PGK inh: T. brucei PGK inhibition. P07378. PGK/GAPDH coupled, Kinase-Glo luminescence, 60 min. Potency, µM (top dose mostly 57.5 µM), inactives show at the top dose activity change, negative = inhibition, usual class: inhibitors. 380,000 compounds, 0.043% hits. AID 602233; note: % is set by controls: 0 for no effect and ±100 for the full control effect; nearly all actives have a fitted effect of over 60% in size
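Luminescent ATP detection (Kinase-Glo Plus) follows a 60-minute room-temperature incubation, with wells lacking PGK as controls. Buffer: 100 mM TEA (pH 7.6), 5 mM MgCl2, 0.01% Tween-20. Coupling enzyme GAPDH (100 nM final) supplies unstable 1,3-BPG in-well.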
Tb PFK inh-1: inhibitors of T. brucei phosphofructokinase | T. brucei PFK, ADP-Glo luminescence | 330,000 compounds, 0.17% hits | AID 485367 | Potency, µM (series often up to 57.5 µM), inactives show top-dose activity, negative = inhibition, most hits filed as inhibitors | O15648;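 note: 0% = uninhibited 1x PFK enzyme wells and -100% = no-enzyme wells; nearly all actives have a fitted effect of over 60% in size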
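Compounds were pin-transferred as a titration series up to 57 uM into substrate buffer (0.5 mM F6P, 0.1 mM ATP, pH 8.0), then 1.25 nM PFK was added and reactions ran 45 min before ADP-Glo detection.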
Rango release inh: inhibition of RanGTP-driven Rango-importin beta dissociation; Potency, µM (top dose mostly 46.1 µM), for the others: top-dose activity change, negative = inhibition; Biochemical FRET Rango-importin beta, RanGTP-induced dissociation; O95149+P62826; 340,000 compounds, 0.071% hits; calls by dose curve; note: % of control where 0% means no effect; nearly all actives have a fitted effect of over 45% in size
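FRET read at 45 min, room temperature: inhibitors block the CFP/YFP signal rise when RanGTP (0.6 uM Ran, 2 mM GTP, 0.2 uM RCC1) frees Rango (0.1 uM) from importin beta (0.25 uM). Pre-read after 5 min compound exposure flags interference.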
PKM2 activator: increases activity of human pyruvate kinase M2 | P14618 | purified PKM2, Kinase-Glo ATP luminescence, activation; response scale: 0% is enzyme alone, no compound | Potency, µM (series often up to 57.5 µM), for inactives: top-dose activation, hits mostly activators | 260,000 compounds, 0.34% hits | AID 1631; note: % is set by controls: 0 for no effect and ±100 for the full control effect; nearly all actives have a fitted effect of over 55% in size
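Purified hPK-M2 (>95% pure) converted ADP (0.1 mM final) to ATP with 0.5 mM PEP in 50 mM imidazole pH7.2, KCl, MgCl2, Tween 20, BSA; 1 h at room temperature. ATP detected by Kinase-Glo luminescence.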
Rango-impB inh: prevents formation of the Rango-importin beta complex. Q14974. Rango CFP/YFP FRET sensor + importin beta, 45 min. Potency, µM (doses to about 92.2 µM), without a hit: top-dose inhibition of complex formation. 340,000 compounds, 0.031% hits. AID 540263; calls by dose curve;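 note: 0% = DMSO wells and 100% = buffer wells lacking importin beta; nearly all actives have a fitted effect of over 15% in size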
Target sequence (Q14974 whole entry, looked up): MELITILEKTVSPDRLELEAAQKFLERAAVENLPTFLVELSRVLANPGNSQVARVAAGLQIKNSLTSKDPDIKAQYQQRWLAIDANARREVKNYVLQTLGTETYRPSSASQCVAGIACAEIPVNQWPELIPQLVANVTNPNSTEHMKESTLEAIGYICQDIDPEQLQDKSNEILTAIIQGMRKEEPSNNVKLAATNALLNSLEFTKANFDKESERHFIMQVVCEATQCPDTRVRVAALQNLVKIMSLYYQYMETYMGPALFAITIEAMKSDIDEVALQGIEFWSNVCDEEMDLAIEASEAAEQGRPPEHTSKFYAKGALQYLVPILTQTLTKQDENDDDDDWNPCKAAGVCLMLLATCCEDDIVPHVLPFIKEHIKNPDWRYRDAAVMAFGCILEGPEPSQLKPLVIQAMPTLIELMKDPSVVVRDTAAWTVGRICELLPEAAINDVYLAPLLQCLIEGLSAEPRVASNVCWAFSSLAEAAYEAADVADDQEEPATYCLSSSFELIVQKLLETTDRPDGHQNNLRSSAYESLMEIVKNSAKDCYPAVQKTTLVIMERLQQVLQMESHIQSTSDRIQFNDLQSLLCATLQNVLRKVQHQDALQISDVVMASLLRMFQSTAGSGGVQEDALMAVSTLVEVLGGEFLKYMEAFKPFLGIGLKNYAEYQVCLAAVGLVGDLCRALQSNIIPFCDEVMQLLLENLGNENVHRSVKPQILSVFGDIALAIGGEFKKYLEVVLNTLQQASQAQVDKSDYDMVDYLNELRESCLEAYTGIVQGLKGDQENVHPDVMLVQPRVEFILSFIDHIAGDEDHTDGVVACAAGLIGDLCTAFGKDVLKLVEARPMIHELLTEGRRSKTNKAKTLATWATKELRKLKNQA
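FRET biosensor (snurportin 1 IBB flanked by EYFP and cerulean), 50 nM, with compound 5 min, then 0.125 microM importin beta in PBS, 1 mM DTT, 0.02% Tween-20, 0.1% BSA. CFP/YFP ratio read after 45 min at room temperature; pre-read flags interference.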
ELG1 DNA repair: blocks ELG1-dependent DNA repair in HEK293T cells. HEK293T ELG1-luciferase reporter, luminescence, 16 h; DNA damage induced by 5-fluorouridine. Potency, µM (titrated, usually from 46.1 µM), for the others: at the top dose activity change, negative = inhibition, hits mostly inhibitors. 330,000 compounds, 2.3% hits; note: % is set by controls: 0 for no effect and ±100 for the full control effect; nearly all actives have a fitted effect of over 55% in size
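Quantitative HTS, concentration-response format. 2,000 cells/well co-treated with 5-fluorouridine and compound, 16 hr in 5% CO2 at 37 °C; ONE-Glo luminescence read after 30 min.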
TbPFK ATP: orthogonal confirmation of T. brucei phosphofructokinase inhibitors; 1,100 compounds, 47% hits; Potency, µM (series often up to 57.5 µM), inactives show at the highest dose inhibition; Tb PFK enzyme, ATP depletion, Kinase-Glo Plus luminescence; shares compounds with Tb PFK inh-1; calls by dose curve; note: nearly all actives have a fitted effect of over 60% in size
Tb PFK inh-2: validation of T. brucei phosphofructokinase inhibitors; Potency, µM (doses to about 57.5 µM), without a hit: at the highest dose activity change, negative = inhibition, most hits filed as inhibitors; AID 504637; shares compounds with Tb PFK inh-1; 1,100 compounds, 41% hits; purified T. brucei PFK, ADP-Glo luminescence, 45 min;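 note: plate controls were full PFK enzyme control for no effect and no enzyme control for full effect; nearly all actives have a fitted effect of over 60% in size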
* = called active by the depositor; i = inactive; u = inconclusive; x = no result shown. Unless noted, calls come from the whole dose curve; as a rule, active = well fitted curve in the direction sought with a large enough effect; inconclusive = small, poorly fitted or top-dose-only effect, or another doubt; inactive = no such curve, though single readings can be large; an effect the other way counts as inactive or inconclusive. Potency is the fitted concentration of half-maximal effect.

SMILES | Tb PGK inh | Tb PFK inh-1 | Rango release inh | PKM2 activator | Rango-impB inh | ELG1 DNA repair | TbPFK ATP | Tb PFK inh-2
c1ccc(N2C3C4CC(C5CCCC54)C32)cc1 (stereo not drawn) | 4% | x | -4% | x | 0% | x | x | x
COP(=O)(OC)c1nc(-c2cccc3ccccc23)oc1NCCc1ccccc1 | -5% | -1% | 0% | -6% | -1% | u | x | x
C=C(C)C(=O)Nc1cccc(C2=NOC3(C2)C[C@@H](C(N)=O)N(C(=O)CC(c2ccccc2)c2ccccc2)C3)c1 (stereo partly drawn) | 8.9µM* | 30µM* | 3% | -4% | -2% | u | 1.5µM* | u
NCCCCCc1nnc(SCc2ccc(Cl)c(Cl)c2)o1 | -9% | 24µM* | 24% | 4% | 0% | 1% | 13µM* | 30µM*
Cc1c(N)cccc1N | -1% | -1% | -7% | x | 1% | u | x | x
ClC1=C(Cl)C(Cl)=C(Cl)C1=C/C=C/c1ccccc1 | 3% | -7% | -11% | -10% | -4% | u | x | x
CC(C)c1ccc(OCC(=O)N2CCN(CCc3ccncc3)CC2)cc1 | 8% | x | x | x | x | x | x | x
NCc1ccccc1COc1ccccc1 | i | 24µM* | 26% | -8% | -2% | 5% | u | u
COc1ccc(-n2c(O)c(C(C)=NCCc3c[nH]c4ccccc34)c(=O)[nH]c2=O)cc1 | 0% | 1% | 4% | 4% | -3% | -9% | x | x
C=C(C)C(=O)Nc1cccc(C2=NOC3(C2)C[C@@H](C(N)=O)N(C(=O)/C=C/C=C/C)C3)c1 (stereo partly drawn) | u | 3.8µM* | 2% | 13µM* | -7% | -3% | 0.13µM* | 0.19µM*
CS(=O)(=O)NNC(=O)c1cc2cc3ccccc3nc2s1 | i | u | 4% | -17% | 0% | 14% | -23% | 21%
Cc1nc(CCl)cc(=O)[nH]1 | -8% | 1% | 18% | -8% | 0% | u | x | x
CC1CCN(C(=O)COC(=O)c2cn(C)c3ccccc23)CC1 | 1% | -7% | -9% | x | 5% | u | x | x
Cc1ccc(/C=c2\sc3nc(-c4ccco4)nn3c2=O)o1 | u | 21µM* | -8% | 21% | u | 3% | u | u
Cc1ccc(N2C(=O)NC(=O)/C(=C/C=C/c3ccco3)C2=O)cc1 | -10% | u | u | u | u | u | x | x
NS(=O)(=O)c1ccc(N/N=C/c2ccc(O)c(O)c2O)c([N+](=O)[O-])c1 | -19% | u | -4% | 11% | u | 0% | u | u
O=C1C2CC=C(Cl)CC2C(=O)N1CCCCCCN1C(=O)C2CC=C(Cl)CC2C1=O (stereo not drawn) | x | u | u | 7% | u | 0% | u | u
O=C(OCc1ccco1)c1ccc(S(=O)(=O)N2CCCCC2)cc1 | -20% | 24µM* | -8% | 27% | 4% | 19% | u | u
O=[N+]([O-])c1cc2c(cc1Br)CCN2 | 0% | 3.4µM* | 4% | 1% | 7% | 15% | 4.3µM* | 6µM*
Nc1c(C(=O)Nc2ccc(F)c(Cl)c2)sc2nc3c(cc12)N1CCC3CC1 | i | x | x | x | x | x | x | x
Cc1cccc(NC(=O)Cn2nc([N+](=O)[O-])c(Br)c2C)n1 | 0% | 17µM* | 23% | 8% | 2% | 6% | 12µM* | 21µM*
NC(=O)CCN1CCN(C(=O)c2ccc3nc(Cc4cccc(Cl)c4)oc3c2)CC1 | -2% | u | -10% | 10% | 3% | 6% | 12µM* | 27µM*
COc1ccccc1NS(=O)(=O)c1cc(NC(=O)c2sccc2C)ccc1N1CCCC1 | 0% | u | -5% | -2% | 0% | 9% | 12µM* | 24µM*
O=C(COC(=O)c1ccccc1OC(F)F)Nc1ccc2[nH]c(=O)[nH]c2c1 | -5% | u | u | x | u | 3% | u | u
CCn1c(N)c(C(=O)NC)sc1=S | i | u | -1% | -39% | 8% | -6% | 9.5µM* | 19µM*
SMILES | Tb PGK inh | Tb PFK inh-1 | Rango release inh | PKM2 activator | Rango-impB inh | ELG1 DNA repair | TbPFK ATP | Tb PFK inh-2
O=[N+]([O-])c1cc(F)c(N2CCCC2)cc1Br | -1% | -1% | 14% | u | 1% | -19% | x | x
CN(C)CCNC(=O)C(=O)NCC1OCCCN1S(=O)(=O)c1cccs1 (stereo not drawn) | -8% | 6% | -1% | 1% | u | 7% | x | x
O=C1C2C3C=CC(CO)(O3)C2C(=O)N1c1ccccc1-c1ccccc1 (stereo not drawn) | -1% | 21µM* | 0% | 32µM* | 2% | 6% | 24µM* | u
C/C=C/C=C/C(=O)N1CC2(CC(c3cccc(NC(=O)CCCCC)c3)=NO2)C[C@H]1C(N)=O (stereo partly drawn) | 2% | u | -19% | 7.9µM* | -5% | -19% | u | u
Cc1cc(C)cc(-n2c(/C=C/c3cccc(F)c3)nc3ccccc3c2=O)c1 | i | x | x | x | x | x | x | x
c1cc(SSc2ccncc2)ccn1 | -5% | 24µM* | -10% | x | 4% | 3% | 17µM* | u
CC(=O)Nc1ccc(N(C(=O)Cn2nnc3ccccc32)C(C(=O)NC2CCCC2)c2ccc(O)c(O)c2)cc1 (stereo not drawn) | -1% | -14% | -12% | u | u | 15% | x | x
CSc1ccc(Cl)c(C(=O)OCC(=O)N2CCN(C(=O)c3ccco3)CC2)c1 | -1% | u | 19% | x | -1% | -4% | x | x
C=CCSC1=N/C(=C\C=C\c2ccco2)C(=O)S1 | u | 17µM* | u | 24% | -2% | 8% | u | u
O=C(NNC(=O)c1ccccc1O)c1cc2ccccc2o1 | 6% | u | -6% | x | -1% | u | -29% | u
CC(=O)N1N=C(c2c(O)n(C)c(=O)n(C)c2=O)CC1c1ccccc1 (stereo not drawn) | -2% | -3% | 9% | -4% | 0% | u | x | x
Nc1c(C(=O)NC2CC2)sc2nc3c(c(-c4ccco4)c12)CC/C3=C/c1ccco1 | u | 6.7µM* | u | -6% | u | 6% | u | u
